The record followed here is PubChem BioAssay (NCI).

Some test systems named below: SR leukemia; RPMI-8226 leukemia; OVCAR-8 ovarian; OVCAR-5 ovarian; OVCAR-4 ovarian; SK-OV-3 ovarian; IGROV1 ovarian; OVCAR-3 ovarian; HS 578T breast; NCI/ADR-RES ovarian; T-47D breast; BT-549 breast; MDA-MB-435 melanoma; SW-620 colon; MCF7 breast; HCT-116 colon; HCC-2998 colon; KM12 colon.
Common to all, as to assay: NCI-60 one-dose screen, 48 h (100 = growth as untreated, 0 = no growth, -100 = all killed)
Conditions in all cases: 10 µM unless noted

Molecules are shown by their SMILES. This is part of a sample that, as a whole, favours compounds with a hit. Of some 83,000 tested, about 20% had one in any assay.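 Assay: single dose, 48 h. Readout: percent growth (0 = no net growth; negative = cell death). Active: <10.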 A number with no mark means an inactive call. Calls of active or inactive are those of the source.

As to `CCCCCCCCCCC(C[N+](C)(C)C/C=C/c1ccccc1)C(O)c1ccccc1` (configuration not stated), the growth with SR leukemia is -46.2% (active); with RPMI-8226 leukemia it was -50.8% (active); in the test on OVCAR-8 ovarian, 20.5%; with OVCAR-5 ovarian it was 42.6%; in the test on OVCAR-4 ovarian, 8.79% (active); in the test with SK-OV-3 ovarian, 53.1%. In addition, the growth with IGROV1 ovarian is -70.9% (active); with OVCAR-3 ovarian, -50.7% (active); in the test on HS 578T breast, 49%; in the test on NCI/ADR-RES ovarian it was 97.6%; in the test with T-47D breast, 10.3%; with BT-549 breast, -6.83% (active). For the same compound, the growth in the test with MDA-MB-435 melanoma was -66% (active); with SW-620 colon, 2.5% (active); with MCF7 breast, -66.9% (active); with HCT-116 colon it was -87.7% (active); with HCC-2998 colon, 7.77% (active); in the test on KM12 colon it was -97.5% (active).
For the compound `O=C(/C=C1\C(=O)N(Cc2ccc([N+](=O)[O-])cc2)c2ccccc21)c1ccc(OCCN2CCCCC2)cc1`, the growth is -27.9% (active) with SR leukemia; -36% (active) with RPMI-8226 leukemia; 0.287% (active) with OVCAR-8 ovarian; -40.6% (active) with OVCAR-5 ovarian; -58.8% (active) with OVCAR-4 ovarian; 85% in the test on SK-OV-3 ovarian. Further, the growth was -49.3% (active) in the test with IGROV1 ovarian; -93.8% (active) with OVCAR-3 ovarian; 6.94% (active) in the test with HS 578T breast; 6.18% (active) in the test on NCI/ADR-RES ovarian; -62.8% (active) with T-47D breast; -80% (active) in the test with BT-549 breast. The growth in the test on MDA-MB-435 melanoma is 22.5%; in the test with SW-620 colon, -78.7% (active); in the test with MCF7 breast, -47.5% (active); in the test with HCT-116 colon, -91.2% (active); in the test with HCC-2998 colon, 42.1%; in the test on KM12 colon, 3.66% (active).
With `O=c1c(N=Nc2nccs2)c(-c2ccccc2)[nH]n1-c1nc(-c2ccccc2)cs1`, the growth in the test on SR leukemia was 33.4%; with RPMI-8226 leukemia, 16.1%; in the test on OVCAR-8 ovarian, 28.1%; in the test with OVCAR-5 ovarian, 98.9%; with OVCAR-4 ovarian, 39.5%; in the test with SK-OV-3 ovarian, 23.5%. In addition, the growth in the test on IGROV1 ovarian is 44.2%; with OVCAR-3 ovarian, 31.6%; in the test on HS 578T breast, 38.4%; with NCI/ADR-RES ovarian, 10.1%; with T-47D breast it was 43.7%; with BT-549 breast, 19%. Also, the growth with MDA-MB-435 melanoma is 26.7%; in the test with SW-620 colon it was 40.2%; in the test on MCF7 breast, 59.1%; in the test on HCT-116 colon it was 26.9%; in the test with HCC-2998 colon it was 42.2%; in the test with KM12 colon it was 28.5%.
For `Nc1nc2c(c3cnccc13)C(c1ccc(Cl)c(Cl)c1)Cc1cnccc1-2` (configuration not stated), the growth in the test with SR leukemia was 5.08% (active); in the test with RPMI-8226 leukemia, -5.48% (active); in the test on OVCAR-8 ovarian it was 9.87% (active); with OVCAR-5 ovarian, -1.65% (active); in the test on OVCAR-4 ovarian, 14.7%; in the test with SK-OV-3 ovarian it was 2.34% (active). Further, the growth was 7.84% (active) in the test with IGROV1 ovarian; -44.8% (active) in the test with OVCAR-3 ovarian; 9.27% (active) in the test with HS 578T breast; -13.2% (active) with NCI/ADR-RES ovarian; 16.9% in the test with T-47D breast; -39.1% (active) in the test on BT-549 breast. The growth is -53% (active) in the test on MDA-MB-435 melanoma; 3.85% (active) in the test on SW-620 colon; 0.513% (active) in the test on MCF7 breast; -37.8% (active) in the test with HCT-116 colon; -75.7% (active) in the test on HCC-2998 colon; -34.8% (active) in the test with KM12 colon.
For the compound `O=C(C(=O)N1CCOCC1)c1ccc(O[C@H]2O[C@H](CO)[C@@H](O)[C@H](O)[C@@H]2O)cc1`, the growth is 94.6% in the test on SR leukemia; 96.8% with RPMI-8226 leukemia; 109% with OVCAR-8 ovarian; 98.6% in the test with OVCAR-5 ovarian; 105% in the test with OVCAR-4 ovarian; 106% in the test with SK-OV-3 ovarian. The growth was 106% in the test with IGROV1 ovarian; 121% with OVCAR-3 ovarian; 183% with HS 578T breast; 105% in the test with NCI/ADR-RES ovarian; 107% in the test with T-47D breast; 99.3% with BT-549 breast. The growth with MDA-MB-435 melanoma is 108%; in the test on SW-620 colon, 107%; in the test on MCF7 breast, 100%; in the test on HCT-116 colon, 96.6%; in the test with HCC-2998 colon it was 79%; in the test with KM12 colon, 110%.
With `Oc1ccc(N=Nc2ccc(N=Nc3ccccc3)cc2)cc1`, the growth in the test with SR leukemia is 43.1%; with RPMI-8226 leukemia, 24.8%; with OVCAR-8 ovarian it was 23.1%; with OVCAR-5 ovarian it was 79.3%; in the test with OVCAR-4 ovarian, 76%; in the test with SK-OV-3 ovarian it was 42.6%. For the same compound, the growth is 53.6% in the test on IGROV1 ovarian; 18.3% in the test with OVCAR-3 ovarian; 91.8% with HS 578T breast; 43.4% with NCI/ADR-RES ovarian; 16.4% in the test on T-47D breast; 49% with BT-549 breast. The growth with MDA-MB-435 melanoma is 19.6%; in the test on SW-620 colon, 44.7%; with MCF7 breast, 22.8%; in the test on HCT-116 colon it was 33.3%; in the test with HCC-2998 colon, 17.2%; in the test with KM12 colon it was 27.8%.
As for `O=C(/C=C\c1ccccc1Cl)c1ccccc1`, the growth in the test on SR leukemia is 67.6%; with RPMI-8226 leukemia, 66%; in the test on OVCAR-8 ovarian, 104%; in the test with OVCAR-5 ovarian, 89.8%; in the test on OVCAR-4 ovarian, 89.8%; in the test with SK-OV-3 ovarian, 107%. For the same compound, the growth was 111% in the test with IGROV1 ovarian; 99.5% in the test with OVCAR-3 ovarian; 111% in the test with HS 578T breast; 101% with NCI/ADR-RES ovarian; 91.6% in the test with T-47D breast; 92% in the test with BT-549 breast. For the same compound, the growth with MDA-MB-435 melanoma is 90.5%; with SW-620 colon, 82.5%; in the test on MCF7 breast, 46.8%; with HCT-116 colon, 53.9%; in the test on HCC-2998 colon, 94.6%; in the test on KM12 colon it was 66%.
Regarding `O=C(Nc1ccccc1)Nc1ccc(Nc2ncnc3sc4c(c23)CCCC4)cc1`, the growth with SR leukemia was 97.9%; in the test with RPMI-8226 leukemia, 99.3%; in the test with OVCAR-8 ovarian it was 107%; in the test on OVCAR-5 ovarian, 119%; in the test with OVCAR-4 ovarian, 107%; with SK-OV-3 ovarian it was 99.6%. Besides, the growth is 107% with IGROV1 ovarian; 103% in the test on OVCAR-3 ovarian; 85.3% in the test on HS 578T breast; 107% in the test with NCI/ADR-RES ovarian; 101% in the test with T-47D breast; 109% in the test with BT-549 breast. Further, the growth in the test on MDA-MB-435 melanoma is 112%; in the test with SW-620 colon, 106%; with MCF7 breast, 96.2%; in the test with HCT-116 colon, 115%; with HCC-2998 colon it was 95.4%; with KM12 colon it was 102%.
As to `COc1ccccc1Cn1cc2c(c1)-c1oncc1CC2`, the growth in the test on SR leukemia is 16%; in the test on RPMI-8226 leukemia, 32.5%; in the test on OVCAR-8 ovarian, 36.2%; in the test with OVCAR-5 ovarian, 35.2%; in the test with OVCAR-4 ovarian it was 49.2%; with SK-OV-3 ovarian, -18.2% (active). Moreover, the growth in the test with IGROV1 ovarian is 16.2%; in the test on OVCAR-3 ovarian, -29.3% (active); with HS 578T breast it was 8.86% (active); with NCI/ADR-RES ovarian, -2.96% (active); in the test with T-47D breast it was 52%; with BT-549 breast, 67.4%. Moreover, the growth was -53.7% (active) with MDA-MB-435 melanoma; 27% in the test on SW-620 colon; 13.4% in the test with MCF7 breast; 9.05% (active) in the test with HCT-116 colon; -43.1% (active) in the test with HCC-2998 colon; 6.78% (active) in the test on KM12 colon.
